Our source for the inhibition values is ChEMBL document CHEMBL1961873, “Compounds: GSK PKIS; Assays: Nanosyn kinase panel” (2012).

For test [1], the target named is T1, Muscle, skeletal receptor tyrosine-protein kinase (Homo sapiens) (UniProt O15146).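 Note: reported value is the mean percent inhibition of MuSK kinase.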
T1 sequence (whole entry): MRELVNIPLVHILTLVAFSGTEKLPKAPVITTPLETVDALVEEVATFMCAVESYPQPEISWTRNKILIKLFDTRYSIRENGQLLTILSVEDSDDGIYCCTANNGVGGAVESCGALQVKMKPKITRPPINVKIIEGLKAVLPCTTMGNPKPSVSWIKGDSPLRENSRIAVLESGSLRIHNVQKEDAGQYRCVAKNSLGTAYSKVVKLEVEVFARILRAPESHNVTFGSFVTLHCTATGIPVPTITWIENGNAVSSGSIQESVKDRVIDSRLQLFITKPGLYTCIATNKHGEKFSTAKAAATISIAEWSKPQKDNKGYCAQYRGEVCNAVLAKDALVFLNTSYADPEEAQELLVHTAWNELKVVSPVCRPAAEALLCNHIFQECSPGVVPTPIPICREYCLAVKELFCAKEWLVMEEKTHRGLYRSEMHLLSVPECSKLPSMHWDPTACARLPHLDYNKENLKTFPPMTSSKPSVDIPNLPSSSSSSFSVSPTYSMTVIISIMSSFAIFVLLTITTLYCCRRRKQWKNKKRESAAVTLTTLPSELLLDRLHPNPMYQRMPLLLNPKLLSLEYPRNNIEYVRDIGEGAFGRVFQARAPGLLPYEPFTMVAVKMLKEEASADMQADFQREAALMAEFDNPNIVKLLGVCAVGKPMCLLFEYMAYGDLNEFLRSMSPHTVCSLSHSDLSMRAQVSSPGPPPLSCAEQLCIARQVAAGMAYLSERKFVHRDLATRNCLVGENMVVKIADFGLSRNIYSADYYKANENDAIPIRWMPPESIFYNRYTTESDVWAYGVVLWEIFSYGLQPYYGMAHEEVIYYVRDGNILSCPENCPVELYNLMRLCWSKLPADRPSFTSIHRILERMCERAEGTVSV
Conditions: at 1 µM.

For test [2], the target named is Platelet-derived growth factor receptor alpha (Homo sapiens) (UniProt P16234). Particulars: at 0.1 µM.
The target is the same in test [3]. Particulars: at 1 µM.
The test system of test [4] is Platelet-derived growth factor receptor alpha (Homo sapiens), P16234 [D842V]. Particulars: at 0.1 µM.
Platelet-derived growth factor receptor alpha (Homo sapiens), P16234 [D842V], sequence (P16234 whole entry D842V): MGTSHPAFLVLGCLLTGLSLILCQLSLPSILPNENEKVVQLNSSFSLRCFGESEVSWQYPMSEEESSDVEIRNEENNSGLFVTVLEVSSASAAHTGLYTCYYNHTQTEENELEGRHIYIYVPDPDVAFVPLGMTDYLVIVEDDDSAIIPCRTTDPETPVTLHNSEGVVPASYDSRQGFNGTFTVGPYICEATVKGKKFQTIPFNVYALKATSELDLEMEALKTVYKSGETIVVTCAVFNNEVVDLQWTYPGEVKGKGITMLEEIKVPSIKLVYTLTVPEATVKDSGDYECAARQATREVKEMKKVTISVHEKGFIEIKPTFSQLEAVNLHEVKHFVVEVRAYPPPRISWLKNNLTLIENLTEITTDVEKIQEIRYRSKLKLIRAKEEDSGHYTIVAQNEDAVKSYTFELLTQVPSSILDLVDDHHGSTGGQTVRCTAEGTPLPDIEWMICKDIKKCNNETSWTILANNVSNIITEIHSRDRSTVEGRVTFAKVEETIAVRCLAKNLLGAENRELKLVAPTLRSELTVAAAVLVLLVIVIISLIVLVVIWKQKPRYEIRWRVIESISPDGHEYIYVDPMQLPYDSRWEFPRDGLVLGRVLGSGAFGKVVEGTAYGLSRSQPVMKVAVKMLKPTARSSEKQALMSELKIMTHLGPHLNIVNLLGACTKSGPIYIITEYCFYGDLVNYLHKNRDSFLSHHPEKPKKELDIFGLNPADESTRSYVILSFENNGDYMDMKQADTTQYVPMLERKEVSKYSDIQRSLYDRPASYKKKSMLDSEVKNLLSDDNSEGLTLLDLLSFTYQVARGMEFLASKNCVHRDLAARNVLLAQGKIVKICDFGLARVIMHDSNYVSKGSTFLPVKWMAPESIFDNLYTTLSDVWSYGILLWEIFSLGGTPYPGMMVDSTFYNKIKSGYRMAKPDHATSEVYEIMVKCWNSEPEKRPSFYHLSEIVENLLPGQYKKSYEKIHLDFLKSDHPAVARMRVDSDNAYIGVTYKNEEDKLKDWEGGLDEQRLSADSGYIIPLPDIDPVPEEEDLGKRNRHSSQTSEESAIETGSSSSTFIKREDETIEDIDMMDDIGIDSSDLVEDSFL
The test system is the same in test [5]. Conditions: at 1 µM.
For test [6], the system named is Platelet-derived growth factor receptor alpha (Homo sapiens), P16234 [T674I]. Conditions: at 0.1 µM.
Platelet-derived growth factor receptor alpha (Homo sapiens), P16234 [T674I], sequence (P16234 whole entry T674I): as the sequence (P16234 whole entry D842V) above, with T674I, V842D counted along it
For test [7] the test system is unchanged. Conditions: at 1 µM.
In test [8] the test system is Platelet-derived growth factor receptor alpha (Homo sapiens), P16234 [V561D]. Particulars: at 0.1 µM.
Test [9] shares this test system. Particulars: at 1 µM.
Test [10] has as its target Platelet-derived growth factor receptor beta (Homo sapiens) (UniProt P09619). Conditions: at 0.1 µM.
Test [11] has the same target. Particulars: at 1 µM.
The target of test [12] is Tyrosine-protein kinase FRK (Homo sapiens) (UniProt P42685). Particulars: at 0.1 µM.
Tyrosine-protein kinase FRK (Homo sapiens), sequence (P42685 whole entry): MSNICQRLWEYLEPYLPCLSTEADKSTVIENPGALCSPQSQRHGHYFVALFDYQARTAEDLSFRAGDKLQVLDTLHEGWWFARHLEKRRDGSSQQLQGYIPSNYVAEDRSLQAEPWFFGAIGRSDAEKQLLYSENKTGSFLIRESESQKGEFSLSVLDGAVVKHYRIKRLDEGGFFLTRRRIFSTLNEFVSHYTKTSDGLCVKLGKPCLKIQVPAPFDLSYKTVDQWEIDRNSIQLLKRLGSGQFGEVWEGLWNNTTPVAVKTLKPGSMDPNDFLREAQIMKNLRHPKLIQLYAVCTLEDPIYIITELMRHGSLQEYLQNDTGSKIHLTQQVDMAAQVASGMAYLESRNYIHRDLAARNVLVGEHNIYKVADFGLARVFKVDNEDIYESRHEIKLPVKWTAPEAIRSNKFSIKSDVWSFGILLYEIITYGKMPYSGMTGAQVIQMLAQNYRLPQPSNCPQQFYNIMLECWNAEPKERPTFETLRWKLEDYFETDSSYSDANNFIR
The target is the same in test [13]. Particulars: at 1 µM.
Test [14] concerns the target Protein-tyrosine kinase 2-beta (Homo sapiens) (UniProt Q14289). Conditions: at 0.1 µM.
Test [15] shares this target. Particulars: at 1 µM.
Test [16] has as its target Proto-oncogene tyrosine-protein kinase receptor Ret (Homo sapiens) (UniProt P07949). Conditions: at 0.1 µM.
The target is the same in test [17]. Particulars: at 1 µM.
Test [18] relates to Proto-oncogene tyrosine-protein kinase receptor Ret (Homo sapiens), P07949 [V804L]. Particulars: at 0.1 µM.
Proto-oncogene tyrosine-protein kinase receptor Ret (Homo sapiens), P07949 [V804L], sequence (P07949 whole entry V804L): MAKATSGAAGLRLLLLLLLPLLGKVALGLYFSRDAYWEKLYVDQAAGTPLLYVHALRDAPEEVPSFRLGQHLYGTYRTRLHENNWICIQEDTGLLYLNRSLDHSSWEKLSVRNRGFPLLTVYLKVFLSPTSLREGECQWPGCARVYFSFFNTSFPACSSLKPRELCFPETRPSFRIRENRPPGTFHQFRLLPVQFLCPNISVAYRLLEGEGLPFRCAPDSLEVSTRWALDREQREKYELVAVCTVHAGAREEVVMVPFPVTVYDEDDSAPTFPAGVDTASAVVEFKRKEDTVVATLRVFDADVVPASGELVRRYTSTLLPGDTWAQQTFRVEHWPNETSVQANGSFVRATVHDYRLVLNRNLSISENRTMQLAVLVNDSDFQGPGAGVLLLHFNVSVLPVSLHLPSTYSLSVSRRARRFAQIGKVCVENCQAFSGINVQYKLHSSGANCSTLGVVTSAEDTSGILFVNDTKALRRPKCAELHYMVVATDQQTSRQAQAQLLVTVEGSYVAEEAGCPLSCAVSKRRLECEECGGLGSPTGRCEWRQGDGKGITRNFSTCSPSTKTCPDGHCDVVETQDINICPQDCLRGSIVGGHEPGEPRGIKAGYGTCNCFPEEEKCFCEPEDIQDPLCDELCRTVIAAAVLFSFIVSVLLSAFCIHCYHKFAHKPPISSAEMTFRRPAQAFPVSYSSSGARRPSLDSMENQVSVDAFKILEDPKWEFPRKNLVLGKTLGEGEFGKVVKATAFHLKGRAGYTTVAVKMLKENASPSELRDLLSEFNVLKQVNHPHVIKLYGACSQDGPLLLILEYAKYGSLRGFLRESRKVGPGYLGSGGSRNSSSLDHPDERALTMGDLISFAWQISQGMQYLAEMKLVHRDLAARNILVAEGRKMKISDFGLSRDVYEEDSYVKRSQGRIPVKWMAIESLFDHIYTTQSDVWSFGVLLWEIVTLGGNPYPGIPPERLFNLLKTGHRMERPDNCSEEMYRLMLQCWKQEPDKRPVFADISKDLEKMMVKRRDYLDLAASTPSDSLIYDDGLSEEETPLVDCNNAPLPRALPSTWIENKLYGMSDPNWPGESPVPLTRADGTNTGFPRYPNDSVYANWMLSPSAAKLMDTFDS
For test [19] the test system is unchanged. Conditions: at 1 µM.
Test [20] has as its system Proto-oncogene tyrosine-protein kinase receptor Ret (Homo sapiens), P07949 [Y791F]. Conditions: at 0.1 µM.

Platelet-derived growth factor receptor beta (Homo sapiens), sequence (P09619 whole entry): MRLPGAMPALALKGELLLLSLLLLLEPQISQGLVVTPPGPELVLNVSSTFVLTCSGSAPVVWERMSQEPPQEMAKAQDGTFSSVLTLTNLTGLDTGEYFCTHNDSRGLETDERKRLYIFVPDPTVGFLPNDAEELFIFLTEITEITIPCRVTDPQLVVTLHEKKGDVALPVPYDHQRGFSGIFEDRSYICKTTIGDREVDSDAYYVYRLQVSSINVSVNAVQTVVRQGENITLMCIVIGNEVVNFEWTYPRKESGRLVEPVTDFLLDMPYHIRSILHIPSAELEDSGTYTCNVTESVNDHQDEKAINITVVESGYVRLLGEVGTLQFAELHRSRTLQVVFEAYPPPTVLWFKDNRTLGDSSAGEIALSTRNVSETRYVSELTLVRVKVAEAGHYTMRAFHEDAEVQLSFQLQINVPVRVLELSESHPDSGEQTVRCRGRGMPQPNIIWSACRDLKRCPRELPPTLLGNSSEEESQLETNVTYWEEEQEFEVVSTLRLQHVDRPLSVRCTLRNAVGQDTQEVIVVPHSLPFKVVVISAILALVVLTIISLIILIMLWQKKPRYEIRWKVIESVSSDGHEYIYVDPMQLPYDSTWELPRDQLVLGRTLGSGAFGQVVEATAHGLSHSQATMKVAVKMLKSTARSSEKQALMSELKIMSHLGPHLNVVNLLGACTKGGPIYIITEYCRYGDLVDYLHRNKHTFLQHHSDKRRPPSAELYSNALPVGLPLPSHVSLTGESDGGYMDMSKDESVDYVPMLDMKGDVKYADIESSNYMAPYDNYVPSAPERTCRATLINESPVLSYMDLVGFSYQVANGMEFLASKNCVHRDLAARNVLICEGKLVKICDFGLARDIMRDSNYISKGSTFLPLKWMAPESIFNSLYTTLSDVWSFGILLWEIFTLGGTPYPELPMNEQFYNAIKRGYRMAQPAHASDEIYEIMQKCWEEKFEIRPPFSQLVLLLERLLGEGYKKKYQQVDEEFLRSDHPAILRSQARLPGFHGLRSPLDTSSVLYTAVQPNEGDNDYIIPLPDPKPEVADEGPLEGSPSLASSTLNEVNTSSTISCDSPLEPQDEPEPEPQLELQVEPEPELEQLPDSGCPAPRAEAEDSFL

Regarding `O=C1NC(=O)C(c2ccc(Cl)cc2)=C1Nc1ccc(Cl)c(C(=O)O)c1`, the inhibition in [1] is 2.23%; in test [2], 1.93%; in test [3] it was 7.23%; in [4], 1.16%; in test [5] it was 2.61%; in test [6], 0.45%. Moreover, the inhibition in [7] was 1.25%; in test [8] it was 3.89%; in test [9], 3.15%; in test [10], 4.09%; in [11], 6.67%; in test [12], -0.84%. The inhibition in test [13] was 0.85%; in [14], -2.28%; in test [15] it was 3.24%; in test [16], 3.14%; in test [17], 2.98%; in test [18], 0.34%. Besides, the inhibition was -0.69% in [19] and 0.25% in test [20].
Regarding `CCN1CCC(CC(=O)Nc2n[nH]c3nc(-c4cccs4)c(Br)cc23)CC1`, the inhibition in test [1] is 6.39%; in test [2], 1.61%; in test [3], 5.44%; in test [4], 1.12%; in test [5], 6.22%; in [6] it was -1.25%. In addition, the inhibition in test [7] was 3.53%; in test [8], 2.04%; in [9], 4.21%; in [10], 4.9%; in test [11] it was 14.4%; in [12], -1.17%. Also, the inhibition in test [13] is -0.21%; in test [14], -9.91%; in test [16], 1.65%; in test [17], 3.8%; in test [18], 0.08%; in [19], -2.04%. Also, in test [20], the inhibition was -1.87%.
Regarding `Cc1nn(C)c2cc(N(C)c3ccnc(Nc4cccc(S(N)(=O)=O)c4)n3)ccc12`, the inhibition in test [1] was 6.58%; in test [2] it was 22.9%; in test [3], 61.2%; in [4] it was 7.33%; in test [5] it was 36.1%; in test [6] it was 5.29%. Moreover, the inhibition in test [7] was determined as 15.1%; in test [8] it was 23.2%; in test [9] it was 70.1%; in [10] it was 18.2%; in test [11], 61.6%; in [12], 3.71%. In addition, the inhibition in test [13] turned out to be 11.6%; in test [14], 9.35%; in test [15] it was 17.8%; in test [16] it was 11.9%; in test [17], 39%; in test [18], 5.4%. The inhibition came out at 34.2% in test [19] and 12.6% in test [20].
Turning to `CNC(=O)c1cncc(/C=C/c2c(Cl)cccc2Cl)c1`, the inhibition in test [1] was 6.78%; in [2], 8.07%; in test [3] it was 21.1%; in test [4], 0.55%; in test [5], 4.33%; in test [6], 1.59%. Besides, the inhibition was found to be 5.24% in test [7]; 14.1% in test [8]; 43% in [9]; 5.46% in [10]; 17.8% in [11]; 3.04% in test [12]. Further, the inhibition in test [13] is 11%; in test [14] it was 4.56%; in test [15], 7.83%; in [16], 3.32%; in test [17], 12.3%; in test [18], 3.35%. Further, the figures for the inhibition in test [19] and in [20] were 10.2% and 14.7%, respectively.
With `Cc1cccc(-c2n[nH]cc2-c2ccc3ncccc3n2)n1`, the inhibition in test [1] was 2.87%; in test [2], 10.7%; in [3], 55.3%; in test [4], 18.8%; in test [5], 68.7%; in test [6], 1.71%. Also, the inhibition in test [7] is 0.07%; in [8] it was 12.3%; in [9], 53%; in test [10], 2.42%; in test [11], 26.5%; in test [12], 1.55%. The inhibition in test [13] is -0.81%; in test [14], -4.16%; in test [15], 0.67%; in test [16], 1.65%; in test [17] it was 15.1%; in [18] it was -1.82%. For the same compound, the inhibition in test [19] came to 2.72%; in test [20], 3.64%.
For `NC(=O)c1cccc(Nc2nccc(Nc3cccc4[nH]ncc34)n2)c1`, the inhibition in test [1] is 15.3%; in test [2], 23.7%; in test [3], 71.3%; in test [4] it was 13.2%; in [5], 67.7%; in test [6] it was -2.44%. Also, the inhibition worked out at 4.54% in test [7]; 20.7% in test [8]; 70.4% in test [9]; 42.1% in test [10]; 84% in [11]; 61.6% in [12]. Moreover, the inhibition was 93.9% in test [13]; 9.7% in test [14]; 65.5% in [15]; 37.8% in [16]; 82.1% in [17]; 5.88% in test [18]. Moreover, the inhibition in test [19] turned out to be 39.4%; in test [20] it was 46%.
